Test [1] in a line: compounds binding Alexa647 anti-His antibody – biochemical, small-molecule microarray, 635 nm fluorescence, artefact control for SMM control protein annotation, primary screen (AID 1128).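 Also: score merges feature fluorescence with signal-to-noise for each printed compound spot.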 To be noted: higher = more signal.
For test [2], the system named is Human papillomavirus type 1a E7 protein (residues 1-88). As to the kind of experiment: HPV1a E7 small-molecule binders, primary screen, biochemical, small-molecule microarray, residues 1-88, 635 nm (AID 1129). The settings on record: small-molecule microarray binding, fluorescence 635 nm; higher = more signal.
For test [3], the target named is Focal adhesion kinase 1 (Homo sapiens) (UniProt Q05397). As to the kind of experiment: PTK2 protein binding on printed compound slides – biochemical, small-molecule microarray, 635/667 nm fluorescence, BSA, DTT, primary screen (AID 1130).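 Also: composite of spot emission at 667 nm and signal to noise over triplicate slides.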 To be noted: 635 nm fluorescence, higher = more signal.
The subject of test [4] is Fibrinogen (Alexa647-labelled). Nature of the test: Alexa647-fibrinogen binding to printed small molecules – biochemical, small-molecule microarray, 635/667 nm fluorescence, artefact control for SMM control-protein annotation, profiling panel (AID 1131).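 Also: z-score merges 667 nm fluorescence with per-spot signal-to-noise over triplicate slides.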 The settings on record: fibrinogen-A647 binding fluorescence, higher = more signal.
Test [5] addresses Follistatin (Homo sapiens) (UniProt P19883). As to the kind of experiment: FST protein binding to printed compounds – biochemical, small-molecule microarray, 635/667 nm fluorescence, primary screen (AID 1132). To be noted: 635 nm fluorescence, higher = more signal.
The target in test [6] is Fibroblast growth factor 2 (Homo sapiens) (UniProt P09038). As to the kind of experiment: basic fibroblast growth factor binding to printed compounds – biochemical, small-molecule microarray, 635/667 nm fluorescence, primary screen (AID 1133). The settings on record: FGF2, fluorescence 635/667, higher = more signal.
Test [7] is described as follows: JC-1 mitochondrial potential readout, lung cancer cells – cell-based, A549, JC-1 fluorescence, basal, 24 h, 100 nL, profiling panel (AID 1138).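 Also: A549 lung adenocarcinoma cells under basal conditions with no added stimulus; test concentration not given here.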 The settings on record: higher = more signal.
Test [8] has as its system Lefty1. As to the kind of experiment: Lefty1 protein binding to printed compounds – biochemical, small-molecule microarray, 635/667 nm fluorescence, primary screen (AID 1139). To be noted: fluorescence 635/667, higher = more signal.
Test [9] relates to wheat germ agglutinin (Triticum aestivum), Alexa647-labelled. As to the kind of experiment: Alexa647-WGA lectin binding to printed small molecules – biochemical, small-molecule microarray, 635/667 nm fluorescence, artefact control for SMM control-protein annotation, profiling panel (AID 1140).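 Also: score merges 667 nm feature emission with signal to noise over triplicate slides.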 To be noted: WGA-A647 binding, 635 nm fluorescence, higher = more signal.
Test [10] has as its target Luciferin 4-monooxygenase (Photinus pyralis) (UniProt P08659). As to the kind of experiment: inhibition of purified Photinus pyralis luciferase – biochemical, luminescence, purified enzyme, 2006 set, primary screen (AID 1141).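 Also: cell-free assay with purified firefly luciferase at 100 ng per well in PBS; test concentration not given here.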 To be noted: purified firefly luciferase, SteadyGlo luminescence, 30 min; higher = more signal, called active from +8 up or from −8 down.
Test [11] relates to Wnt5a (protein binding on small-molecule microarray). Nature of the test: small molecules binding Wnt5a protein – biophysical, small-molecule microarray, 635/667 nm fluorescence, primary screen (AID 1142).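 Also: fluorescence read at 667 nm with signal to noise per printed feature.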 To be noted: 635 nm fluorescence, higher = more signal.
Test [12] can be described thus: ATP-based viability of Huh7 replicon cells – cell-based, CellTiter-Glo luminescence, basal, 48 h, cytotoxicity control for HCV replication inhibitor project, primary screen (AID 1143).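 Also: Huh7 hepatoma cells carrying a hepatitis C replication reporter with no stimulus; test concentration not given here.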 The settings on record: higher = more signal, called active from +8 up or from −8 down. For orientation: In antiviral work, replicon cells carry a viral genome segment that copies itself.

A short description of test [13]: Pseudomonas biofilm growth suppression – PAO1 strain, BacTiter-Glo luminescence, LB-PBS, primary screen (AID 1144). The settings on record: P. aeruginosa PAO1 biofilm, 12 h, higher = more signal.
Test [14] can be described thus: basal CRE-LacZ reporter activity in PC12 – cell-based, unstimulated, primary screen (AID 1145). To be noted: no forskolin, luminescence, 4.5 h, higher = more signal, called active from +8 up or from −8 down.
Test [15] can be described thus: forskolin-driven CRE-LacZ activity in PC12 – cell-based, CRE-LacZ reporter, forskolin-stimulated, primary screen (AID 1146).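 Also: PC12 cells with 6xCRE LacZ reporter stimulated by forskolin 10 µM; beta-galactosidase reporter signal reflecting CREB driven transcription.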 To be noted: luminescence, 4.5 h, higher = more signal, called active from +8 up or from −8 down.
In test [16] the target is Streptavidin (Streptomyces avidinii) (UniProt P22629). As to the kind of experiment: compounds binding control protein streptavidin – biophysical, small-molecule microarray, 635/667 nm fluorescence, artefact control for SMM compound annotation, primary screen (AID 1147).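 Also: signal reflects streptavidin binding to arrayed compounds as a control protein.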 To be noted: higher = more signal.
Test [17] in a line: probe aInhba binding on compound microarray – biochemical, small-molecule microarray, 635/667 nm fluorescence, primary screen (AID 1148).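 Also: score merges 667nm spot fluorescence with signal-to-noise for antibody binding to printed compounds.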 To be noted: higher = more signal.
In test [18] the target is Torsin-1A (Homo sapiens) (UniProt O14656). As to the kind of experiment: TOR1A wild-type binding on microarray – cell lysate, small-molecule microarray, lysate, 635/667 nm, primary screen (AID 1149). To be noted: COS7 hTOR1A-WT lysate, 635 nm fluorescence, higher = more signal.
Test [19] has the same target. As to the kind of experiment: torsin A mutant lysate binding on microarrays – cell lysate, small-molecule microarray, COS7 lysate, 635/667 nm fluorescence, primary screen (AID 1150).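 Also: score pools 667 nm emission and signal to noise measuring lysate protein binding.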 To be noted: COS7 hTOR1A mutant lysate, 635 nm fluorescence, higher = more signal.
Test [20] concerns Sonic hedgehog protein (Shh). As to the kind of experiment: Sonic hedgehog microarray binding compounds – biochemical, small-molecule microarray, 635/667 nm fluorescence, primary screen (AID 1151).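 Also: Shh protein binding to compounds spotted on small-molecule microarray slides; score combines spot fluorescence intensity with signal-to-noise across triplicate slides.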 To be noted: 635 nm fluorescence, higher = more signal.

Active and inactive are the calls of the source. Unless noted, no rule for the calls is given here.

Fibroblast growth factor 2 (Homo sapiens), sequence (P09038 whole entry, looked up): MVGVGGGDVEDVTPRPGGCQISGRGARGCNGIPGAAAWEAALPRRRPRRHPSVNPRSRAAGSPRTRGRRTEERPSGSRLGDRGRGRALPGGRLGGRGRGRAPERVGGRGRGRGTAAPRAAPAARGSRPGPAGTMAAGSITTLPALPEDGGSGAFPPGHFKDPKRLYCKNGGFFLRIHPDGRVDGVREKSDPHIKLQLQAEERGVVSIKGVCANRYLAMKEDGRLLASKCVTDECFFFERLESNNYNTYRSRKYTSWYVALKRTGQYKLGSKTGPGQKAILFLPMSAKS
Streptavidin (Streptomyces avidinii), sequence (P22629 whole entry, looked up): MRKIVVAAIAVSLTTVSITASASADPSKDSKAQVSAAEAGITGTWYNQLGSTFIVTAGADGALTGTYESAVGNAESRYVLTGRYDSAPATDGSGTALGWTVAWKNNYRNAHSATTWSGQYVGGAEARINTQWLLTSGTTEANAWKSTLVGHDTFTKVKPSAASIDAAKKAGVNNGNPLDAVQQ
Torsin-1A (Homo sapiens), sequence (O14656 whole entry, looked up): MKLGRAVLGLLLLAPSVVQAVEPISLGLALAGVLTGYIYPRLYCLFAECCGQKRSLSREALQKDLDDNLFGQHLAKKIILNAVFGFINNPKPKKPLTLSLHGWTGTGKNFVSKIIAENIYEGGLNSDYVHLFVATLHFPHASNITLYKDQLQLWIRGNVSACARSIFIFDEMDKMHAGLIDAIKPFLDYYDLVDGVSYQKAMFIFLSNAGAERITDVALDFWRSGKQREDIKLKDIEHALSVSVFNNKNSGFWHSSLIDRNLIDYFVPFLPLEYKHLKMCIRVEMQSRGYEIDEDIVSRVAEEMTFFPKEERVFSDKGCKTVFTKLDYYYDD
Follistatin (Homo sapiens), sequence (P19883 whole entry, looked up): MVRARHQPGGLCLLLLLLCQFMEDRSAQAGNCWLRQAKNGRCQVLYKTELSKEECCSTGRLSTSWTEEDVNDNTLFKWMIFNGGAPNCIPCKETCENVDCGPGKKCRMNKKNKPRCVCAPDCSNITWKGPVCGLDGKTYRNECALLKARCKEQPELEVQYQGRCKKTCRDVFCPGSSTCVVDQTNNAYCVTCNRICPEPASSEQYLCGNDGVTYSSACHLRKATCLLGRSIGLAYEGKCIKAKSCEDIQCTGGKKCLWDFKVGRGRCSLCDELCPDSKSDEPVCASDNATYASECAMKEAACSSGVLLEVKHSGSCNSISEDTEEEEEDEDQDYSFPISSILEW
Focal adhesion kinase 1 (Homo sapiens), sequence (Q05397 whole entry, looked up): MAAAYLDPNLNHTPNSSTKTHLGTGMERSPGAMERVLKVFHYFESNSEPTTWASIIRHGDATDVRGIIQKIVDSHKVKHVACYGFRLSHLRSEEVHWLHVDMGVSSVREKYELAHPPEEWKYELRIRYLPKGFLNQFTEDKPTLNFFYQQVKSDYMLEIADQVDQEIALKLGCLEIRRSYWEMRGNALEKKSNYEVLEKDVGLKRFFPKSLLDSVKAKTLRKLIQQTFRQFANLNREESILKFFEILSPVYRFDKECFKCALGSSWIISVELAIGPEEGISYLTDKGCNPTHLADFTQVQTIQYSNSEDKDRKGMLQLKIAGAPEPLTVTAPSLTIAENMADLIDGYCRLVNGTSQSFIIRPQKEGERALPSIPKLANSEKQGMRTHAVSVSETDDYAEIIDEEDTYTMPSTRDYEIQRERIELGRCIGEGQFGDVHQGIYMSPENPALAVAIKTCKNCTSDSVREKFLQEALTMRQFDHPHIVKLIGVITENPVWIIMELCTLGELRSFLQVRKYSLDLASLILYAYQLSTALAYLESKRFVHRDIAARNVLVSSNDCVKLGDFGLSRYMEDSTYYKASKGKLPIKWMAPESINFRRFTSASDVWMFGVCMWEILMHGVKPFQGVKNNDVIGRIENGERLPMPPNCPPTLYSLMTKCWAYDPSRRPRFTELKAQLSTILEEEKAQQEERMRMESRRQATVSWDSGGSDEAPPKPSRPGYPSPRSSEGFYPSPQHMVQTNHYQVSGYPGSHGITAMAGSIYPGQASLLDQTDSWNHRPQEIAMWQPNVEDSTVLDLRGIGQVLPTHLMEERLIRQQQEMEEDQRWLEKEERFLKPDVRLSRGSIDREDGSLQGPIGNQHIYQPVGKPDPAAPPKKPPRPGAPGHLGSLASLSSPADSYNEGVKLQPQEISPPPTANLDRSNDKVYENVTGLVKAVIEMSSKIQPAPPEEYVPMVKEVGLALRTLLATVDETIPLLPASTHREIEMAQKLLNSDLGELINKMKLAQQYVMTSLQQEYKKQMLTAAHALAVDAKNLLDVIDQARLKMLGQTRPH
Luciferin 4-monooxygenase (Photinus pyralis), sequence (P08659 whole entry, looked up): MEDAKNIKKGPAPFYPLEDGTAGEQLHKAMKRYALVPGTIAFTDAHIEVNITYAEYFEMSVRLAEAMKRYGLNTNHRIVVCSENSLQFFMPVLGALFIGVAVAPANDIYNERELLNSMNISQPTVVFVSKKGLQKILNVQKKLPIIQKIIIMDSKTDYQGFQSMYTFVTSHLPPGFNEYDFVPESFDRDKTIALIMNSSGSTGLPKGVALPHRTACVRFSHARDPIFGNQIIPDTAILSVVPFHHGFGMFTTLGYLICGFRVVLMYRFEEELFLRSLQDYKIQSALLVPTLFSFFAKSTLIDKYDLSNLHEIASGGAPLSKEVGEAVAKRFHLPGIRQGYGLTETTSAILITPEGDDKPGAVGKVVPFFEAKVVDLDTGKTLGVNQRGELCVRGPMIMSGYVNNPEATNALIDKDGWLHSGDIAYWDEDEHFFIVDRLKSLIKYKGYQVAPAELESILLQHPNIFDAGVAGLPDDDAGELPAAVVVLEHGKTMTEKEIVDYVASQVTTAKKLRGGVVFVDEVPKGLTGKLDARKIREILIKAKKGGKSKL

Regarding `CC(C)[Si](C#Cc1ccccc1)(O[C@H](c1ccccc1)c1cn(Cc2ccccc2)nn1)C(C)C`, the composite z-score in test [1] turned out to be 0.409; in test [2], 1.11; in test [3] it was 0.188; in [4] it was 0.588; in test [5], 1.11; in test [6], 1.3. For the same compound, the composite z-score was -0.0104 in test [8]; 0.139 in test [9]; -0.0899 in test [11]; 0.983 in [16]; -0.222 in test [17]; 0.555 in test [18]. The composite z-score in [19] was 0.841; in test [20] it was 0.375. The z-score is -0.485 in test [7]; -1.3 (inactive) in test [10]; -2.32 (inactive) in [12]; -0.519 (inactive) in test [13]; -0.635 (inactive) in [14]; -1.08 (inactive) in test [15].

As to `O=C1C2C=CC(C(O)c3ccccn3)N(Nc3ccc([N+](=O)[O-])cc3)C2C(=O)N1c1ccccc1` (stereo not given), the composite z-score in test [1] turned out to be 0.344; in test [2], 1.16; in test [3], 0.427; in test [4], 1.02; in test [5], 0.336; in test [6], 0.292. Besides, the composite z-score in [8] is -0.43; in test [9], 1.05; in test [11], 0.333; in test [16], 1.24; in test [17], 0.0589; in test [18], -0.146. Also, the composite z-score in test [19] came out at 0.098; in [20], 0.04. In addition, the z-score in test [7] is -0.378; in test [10] it was 0.654 (inactive); in [12] it was -0.476 (inactive); in test [13] it was -0.277 (inactive); in test [14], 0.379 (inactive); in [15], -0.0636 (inactive).

Take `O=C1OCC=C[C@H]2OC34C=CCN(Cn5nnc6ccccc65)C(=O)[C@H]3N(CCO)C(=O)[C@@H]4[C@@H]12` (stereo not given in full): the composite z-score in test [1] is 1.68; in test [2], -0.696; in test [3], -0.619; in test [4] it was -1.41; in [5] it was -1.32; in [6] it was -1.46. In addition, the composite z-score in test [8] is -1.17; in test [9] it was -0.944; in [11] it was -0.26; in test [16], -1.02; in [17], -0.208; in test [18], 1.09. The composite z-score is -1.8 in [19] and -0.793 in test [20]. Moreover, the z-score is -0.546 in test [7]; 0.0848 (inactive) in test [10]; 0.473 (inactive) in test [12]; 1.43 (inactive) in test [13]; 0.455 (inactive) in [14]; 0.792 (inactive) in [15].

Regarding `CN1C(=O)C2C(C1=O)C1C=C(CCCO)C2C(C2CC2)N1C` (stereo not given), the composite z-score in test [1] was -0.194; in test [2], -0.404; in [3], 0.813; in test [4] it was -1.04; in [5], -0.39; in [6] it was 0.628. Moreover, the composite z-score in test [8] is -0.991; in test [9], 0.0425; in test [11], 0.0748; in test [16] it was -0.45; in test [17], 0.0543; in test [18], -0.427. The composite z-score in [19] is -0.454; in [20], -0.685. The z-score is 0.772 in [7]; -0.224 (inactive) in test [10]; -2.56 (inactive) in test [12]; 0.189 (inactive) in test [13]; 0.0295 (inactive) in [14]; -0.984 (inactive) in test [15].

Regarding `COCCOC(=O)N1C(=O)[C@@]2(c3cc(C#CC4=CCCCC4)ccc31)[C@H](C(=O)N1CCCCCCC1)[C@H]1C(=O)O[C@H](c3ccccc3)[C@H](c3ccccc3)N1[C@@H]2c1ccccc1OCCO`, the composite z-score in test [1] was found to be 0.316; in [2], 1.19; in [3] it was 0.391; in test [4] it was 0.461; in test [5] it was 1.42; in test [6], 0.679. For the same compound, the composite z-score in [8] stood at 1.01; in test [9], 0.275; in test [11] it was 0.393; in test [16], 1.04; in test [17], 0.806; in test [18], 0.801. Further, the results for the composite z-score in test [19] and in [20] were 0.824 and 1.62, respectively. Moreover, the z-score in [7] is -1; in test [10], 0.104 (inactive); in [12], -5.21 (inactive); in [13], -1.33 (inactive); in [14], -1.7 (inactive); in [15] it was -1.11 (inactive).

The record behind these values is PubChem BioAssay.
